The target in assay [1] is Albumin (Bos taurus) (UniProt P02769). The experiment in a line: compounds binding labelled BSA control protein – biochemical, small-molecule microarray, Alexa647 label, 635/667 nm fluorescence, artefact control for SMM control protein annotation, profiling panel (AID 1118).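 Further: score merges 667 nm emission intensity and signal-to-noise per printed compound spot.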 The settings on record: BSA-A647 binding, fluorescence 635 nm, higher = more signal.
The nature of assay [2]: probe aXIP binding to arrayed compounds – biochemical, NeuroSMM set, 635/667 nm fluorescence, primary screen (AID 1119).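 Further: probe is the protein aXip251-270 applied at 1 µg/mL to compound-printed slides; binding of probe to printed compounds measured as 667 nm fluorescence plus signal to noise.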 The settings on record: small-molecule microarray, higher = more signal, called active from +8 up or from −8 down.
Assay [3] is described as follows: probe aNOTCH3 binding on compound microarray – biochemical, small-molecule microarray, 635/667 nm fluorescence, primary screen (AID 1120).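 Further: probe is a biotin-tagged antibody raised against NOTCH3 rather than NOTCH3 protein; score merges spot fluorescence near 667 nm with spot signal to noise.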 The settings on record: higher = more signal.
Assay [4] in a line: probe aNOTCH2 binding on compound microarray – biochemical, small-molecule microarray, 635/667 nm fluorescence, primary screen (AID 1121).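 Further: score merges feature fluorescence read at 667 nm with its signal to noise.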 The settings on record: higher = more signal.
For assay [5], the target named is Carbonic anhydrase 2 (Homo sapiens) (UniProt P00918). The experiment in a line: compounds binding carbonic anhydrase 2 – biochemical, small-molecule microarray, Alexa647-labelled CAII, profiling panel (AID 1122). The settings on record: CAII-A647 binding fluorescence, higher = more signal.
A short description of assay [6]: COS7 lysate on small-molecule microarray, probe aHis, 635 nm (AID 1123).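 Further: z-score combines 667nm fluorescence intensity with signal-to-noise per printed compound spot.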 The settings on record: COS7 cell lysate, fluorescence, higher = more signal.
Assay [7] in a line: probe aLAP1 signal on lysate-treated microarray – cell lysate, small-molecule microarray, COS7 lysate, primary screen (AID 1124).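 Further: lysate comes from COS7 cells expressing LAP1 and is applied at 0.3 µg/mL; score merges spot fluorescence near 667 nm with signal-to-noise over triplicate slides.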 To be noted: probe aLAP1, fluorescence, higher = more signal.
The subject of assay [8] is Sam68 (KHDRBS1). The experiment in a line: compounds binding KHDRBS1 protein – biochemical, small-molecule microarray, 635 nm fluorescence, primary screen (AID 1125).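 Further: score merges 667 nm channel intensity with signal to noise over triplicate slides.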 To be noted: higher = more signal.
The subject of assay [9] is Chordin-like protein 2 (CHRDL2). The experiment in a line: compounds binding chordin-like 2 – biochemical, small-molecule microarray, 635 nm fluorescence, primary screen (AID 1126).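 Further: printed compound slides probed with Chrdl2 protein at 4 µg/mL for 1 h at 4 C; score merges 667 nm emission intensity with signal to noise over three replicate slides.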 To be noted: fluorescence 635 nm, higher = more signal.
In assay [10] the target is Concanavalin-A (Canavalia ensiformis) (UniProt P02866). Kind of assay: compounds binding concanavalin A lectin – biochemical, small-molecule microarray, Alexa647 label, 635 nm, artefact control for SMM control protein annotation, primary screen (AID 1127).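 Further: z combines 667 nm emission intensity with signal-to-noise across three replicate slides.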 To be noted: ConA-A647 binding fluorescence, higher = more signal.
A short description of assay [11]: compounds binding Alexa647 anti-His antibody – biochemical, small-molecule microarray, 635 nm fluorescence, artefact control for SMM control protein annotation, primary screen (AID 1128).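 Further: score merges feature fluorescence with signal-to-noise for each printed compound spot.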 To be noted: higher = more signal.
For assay [12], the system named is Human papillomavirus type 1a E7 protein (residues 1-88). Kind of assay: HPV1a E7 small-molecule binders, primary screen, biochemical, small-molecule microarray, residues 1-88, 635 nm (AID 1129). The settings on record: small-molecule microarray binding, fluorescence 635 nm; higher = more signal.
Assay [13] has as its target Focal adhesion kinase 1 (Homo sapiens) (UniProt Q05397). The experiment in a line: PTK2 protein binding on printed compound slides – biochemical, small-molecule microarray, 635/667 nm fluorescence, BSA, DTT, primary screen (AID 1130).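 Further: composite of spot emission at 667 nm and signal to noise over triplicate slides.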 The settings on record: 635 nm fluorescence, higher = more signal.
Assay [14] relates to Fibrinogen (Alexa647-labelled). The experiment in a line: Alexa647-fibrinogen binding to printed small molecules – biochemical, small-molecule microarray, 635/667 nm fluorescence, artefact control for SMM control-protein annotation, profiling panel (AID 1131).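 Further: z-score merges 667 nm fluorescence with per-spot signal-to-noise over triplicate slides.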 The settings on record: fibrinogen-A647 binding fluorescence, higher = more signal.
Assay [15] addresses Follistatin (Homo sapiens) (UniProt P19883). The experiment in a line: FST protein binding to printed compounds – biochemical, small-molecule microarray, 635/667 nm fluorescence, primary screen (AID 1132). To be noted: 635 nm fluorescence, higher = more signal.
The target of assay [16] is Fibroblast growth factor 2 (Homo sapiens) (UniProt P09038). The experiment in a line: basic fibroblast growth factor binding to printed compounds – biochemical, small-molecule microarray, 635/667 nm fluorescence, primary screen (AID 1133). To be noted: FGF2, fluorescence 635/667, higher = more signal.
A short description of assay [17]: JC-1 mitochondrial potential readout, lung cancer cells – cell-based, A549, JC-1 fluorescence, basal, 24 h, 100 nL, profiling panel (AID 1138).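 Further: A549 lung adenocarcinoma cells under basal conditions with no added stimulus; test concentration not given here.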 To be noted: higher = more signal.
The test system of assay [18] is Lefty1. Kind of assay: Lefty1 protein binding to printed compounds – biochemical, small-molecule microarray, 635/667 nm fluorescence, primary screen (AID 1139). The settings on record: fluorescence 635/667, higher = more signal.
Assay [19] deals with wheat germ agglutinin (Triticum aestivum), Alexa647-labelled. The experiment in a line: Alexa647-WGA lectin binding to printed small molecules – biochemical, small-molecule microarray, 635/667 nm fluorescence, artefact control for SMM control-protein annotation, profiling panel (AID 1140).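 Further: score merges 667 nm feature emission with signal to noise over triplicate slides.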 The settings on record: WGA-A647 binding, 635 nm fluorescence, higher = more signal.
Assay [20] deals with Luciferin 4-monooxygenase (Photinus pyralis) (UniProt P08659). Kind of assay: inhibition of purified Photinus pyralis luciferase – biochemical, luminescence, purified enzyme, 2006 set, primary screen (AID 1141).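 Further: cell-free assay with purified firefly luciferase at 100 ng per well in PBS; test concentration not given here.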 The settings on record: purified firefly luciferase, SteadyGlo luminescence, 30 min; higher = more signal, called active from +8 up or from −8 down.

Active and inactive are the calls of the source.

Concanavalin-A (Canavalia ensiformis), sequence (P02866 whole entry, looked up): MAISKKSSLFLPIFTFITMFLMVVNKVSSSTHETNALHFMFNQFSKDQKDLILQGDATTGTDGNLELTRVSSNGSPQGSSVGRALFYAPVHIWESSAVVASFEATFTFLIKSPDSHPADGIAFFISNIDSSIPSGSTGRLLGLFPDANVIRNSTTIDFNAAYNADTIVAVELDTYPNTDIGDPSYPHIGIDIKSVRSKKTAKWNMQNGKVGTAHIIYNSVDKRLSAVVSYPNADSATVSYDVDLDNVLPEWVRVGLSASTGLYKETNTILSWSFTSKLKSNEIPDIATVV
Albumin (Bos taurus), sequence (P02769 whole entry, looked up): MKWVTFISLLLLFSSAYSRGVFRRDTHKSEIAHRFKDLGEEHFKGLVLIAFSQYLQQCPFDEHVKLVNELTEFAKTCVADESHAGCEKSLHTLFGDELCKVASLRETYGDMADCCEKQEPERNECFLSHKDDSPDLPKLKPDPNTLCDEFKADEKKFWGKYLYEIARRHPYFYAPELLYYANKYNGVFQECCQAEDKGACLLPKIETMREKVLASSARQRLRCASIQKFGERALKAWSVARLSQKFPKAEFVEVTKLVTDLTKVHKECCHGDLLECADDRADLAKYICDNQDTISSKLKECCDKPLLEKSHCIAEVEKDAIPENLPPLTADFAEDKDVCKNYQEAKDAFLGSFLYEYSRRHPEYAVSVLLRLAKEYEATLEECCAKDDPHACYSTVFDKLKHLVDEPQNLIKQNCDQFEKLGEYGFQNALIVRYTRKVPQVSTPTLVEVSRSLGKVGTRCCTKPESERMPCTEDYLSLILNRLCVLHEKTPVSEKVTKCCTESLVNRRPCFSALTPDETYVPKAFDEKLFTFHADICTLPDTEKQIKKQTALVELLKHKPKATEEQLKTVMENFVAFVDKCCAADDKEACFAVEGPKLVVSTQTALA
Focal adhesion kinase 1 (Homo sapiens), sequence (Q05397 whole entry, looked up): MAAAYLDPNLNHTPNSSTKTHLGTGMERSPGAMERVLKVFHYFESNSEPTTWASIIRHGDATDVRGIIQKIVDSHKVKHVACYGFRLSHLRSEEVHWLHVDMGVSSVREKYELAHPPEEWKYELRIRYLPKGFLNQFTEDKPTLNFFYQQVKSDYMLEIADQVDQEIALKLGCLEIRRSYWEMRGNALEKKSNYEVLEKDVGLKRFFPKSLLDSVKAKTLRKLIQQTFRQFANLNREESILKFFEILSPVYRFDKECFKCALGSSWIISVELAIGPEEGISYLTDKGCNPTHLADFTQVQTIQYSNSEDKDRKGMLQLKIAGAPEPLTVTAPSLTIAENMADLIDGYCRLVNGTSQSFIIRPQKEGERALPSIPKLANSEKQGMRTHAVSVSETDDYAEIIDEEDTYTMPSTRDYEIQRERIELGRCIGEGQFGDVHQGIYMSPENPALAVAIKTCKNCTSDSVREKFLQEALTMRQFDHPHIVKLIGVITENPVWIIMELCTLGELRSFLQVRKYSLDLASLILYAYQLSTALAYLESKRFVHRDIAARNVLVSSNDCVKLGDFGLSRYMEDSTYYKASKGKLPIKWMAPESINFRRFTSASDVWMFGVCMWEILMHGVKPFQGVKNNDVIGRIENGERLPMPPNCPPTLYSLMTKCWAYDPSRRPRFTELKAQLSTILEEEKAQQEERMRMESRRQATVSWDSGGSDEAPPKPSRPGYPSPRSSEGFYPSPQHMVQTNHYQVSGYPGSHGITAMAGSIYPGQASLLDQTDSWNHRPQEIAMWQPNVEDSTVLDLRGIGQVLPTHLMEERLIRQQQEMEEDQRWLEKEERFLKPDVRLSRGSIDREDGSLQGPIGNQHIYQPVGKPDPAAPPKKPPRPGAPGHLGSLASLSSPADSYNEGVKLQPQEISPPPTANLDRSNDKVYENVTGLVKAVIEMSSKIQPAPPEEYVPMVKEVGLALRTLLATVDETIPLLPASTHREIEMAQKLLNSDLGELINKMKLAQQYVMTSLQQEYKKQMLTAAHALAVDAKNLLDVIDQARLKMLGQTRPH
Fibroblast growth factor 2 (Homo sapiens), sequence (P09038 whole entry, looked up): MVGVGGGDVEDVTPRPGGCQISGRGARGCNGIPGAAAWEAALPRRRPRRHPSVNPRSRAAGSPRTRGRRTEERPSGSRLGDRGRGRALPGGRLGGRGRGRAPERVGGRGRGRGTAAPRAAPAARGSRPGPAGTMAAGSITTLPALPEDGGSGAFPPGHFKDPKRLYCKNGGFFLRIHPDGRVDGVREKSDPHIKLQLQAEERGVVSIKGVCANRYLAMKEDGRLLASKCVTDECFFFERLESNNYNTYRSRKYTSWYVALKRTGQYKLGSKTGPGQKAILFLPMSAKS
Luciferin 4-monooxygenase (Photinus pyralis), sequence (P08659 whole entry, looked up): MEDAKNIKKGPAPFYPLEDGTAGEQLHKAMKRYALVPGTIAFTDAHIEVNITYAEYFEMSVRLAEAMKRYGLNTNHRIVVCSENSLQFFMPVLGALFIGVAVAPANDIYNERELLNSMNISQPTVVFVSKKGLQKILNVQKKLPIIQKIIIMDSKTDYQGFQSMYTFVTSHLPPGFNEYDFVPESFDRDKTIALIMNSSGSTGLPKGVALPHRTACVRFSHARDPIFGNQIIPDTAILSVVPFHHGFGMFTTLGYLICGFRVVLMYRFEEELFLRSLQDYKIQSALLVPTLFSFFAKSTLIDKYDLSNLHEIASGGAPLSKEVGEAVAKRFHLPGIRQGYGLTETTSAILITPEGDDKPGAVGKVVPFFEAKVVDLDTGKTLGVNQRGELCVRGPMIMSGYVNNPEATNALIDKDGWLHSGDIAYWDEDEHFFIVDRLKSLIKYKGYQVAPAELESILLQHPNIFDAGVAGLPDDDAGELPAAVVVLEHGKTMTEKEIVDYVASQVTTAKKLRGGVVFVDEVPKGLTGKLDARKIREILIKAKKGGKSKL
Follistatin (Homo sapiens), sequence (P19883 whole entry, looked up): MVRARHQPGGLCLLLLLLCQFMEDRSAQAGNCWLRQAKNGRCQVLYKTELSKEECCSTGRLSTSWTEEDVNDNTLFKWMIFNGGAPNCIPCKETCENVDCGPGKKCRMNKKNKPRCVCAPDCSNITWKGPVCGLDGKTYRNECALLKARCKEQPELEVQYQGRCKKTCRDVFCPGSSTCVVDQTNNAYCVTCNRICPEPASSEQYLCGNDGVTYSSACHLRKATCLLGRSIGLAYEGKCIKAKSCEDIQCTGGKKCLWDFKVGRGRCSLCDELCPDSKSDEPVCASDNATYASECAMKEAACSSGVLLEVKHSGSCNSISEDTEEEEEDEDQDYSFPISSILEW

Regarding `CN1C(=O)C2C=CC(C(O)c3ccc(I)cc3)N(NC(=O)OC(C)(C)C)C2C1=O` (stereo not given), the composite z-score amounted to 0.825 in assay [1]; 0.435 in assay [3]; 0.17 in assay [4]; 0.719 in assay [5]; 2.18 in assay [6]; 0.555 in assay [7]. In addition, the composite z-score in assay [8] was 1.31; in assay [9], -0.294; in [10] it was 0.898; in assay [11], 0.131; in [12] it was 1.25; in assay [13], 0.739. The composite z-score is 0.974 in assay [14]; 0.669 in assay [15]; -0.0956 in assay [16]; -0.119 in assay [18]; 0.743 in assay [19]. Further, in [2], the composite Z-score is -0.252 (inactive). Further, the results for the z-score in [17] and in assay [20] were -0.317 and 0.607 (inactive), respectively.

As for `C=C(/C(=C/C[C@H](OC(=O)c1ccncc1)c1ccc(OCCO)cc1)c1cnc2ccccc2c1)C(C)C`, the composite z-score in assay [1] was 0.139; in assay [3] it was 0.173; in assay [4], -0.118; in [5], 0.946; in assay [6] it was 0.118; in assay [7], 0.62. Besides, the composite z-score in assay [8] was 1.32; in [9] it was 1.14; in [10], 1.16; in [11] it was 0.426; in assay [12], 1.21; in assay [13], 0.144. In addition, the composite z-score was determined as 0.853 in [14]; 1.47 in [15]; 1.82 in assay [16]; 1.52 in [18]; 0.843 in assay [19]. The composite Z-score in assay [2] is 0.184 (inactive). Besides, the z-score in [17] was 1.26; in assay [20], -2.12 (inactive).

For `CN1C(=O)C2C=CC(C(O)C(c3ccccc3)c3ccccc3)N(NC(=O)OC(C)(C)C)C2C1=O` (stereo not given), the composite z-score worked out at 1.03 in [1]; 0.687 in [3]; 0.498 in assay [4]; 0.793 in assay [5]; 3.42 in [6]; 1 in assay [7]. Further, the composite z-score in assay [8] came to 1.33; in assay [9], 0.0789; in assay [10], 1.19; in assay [11] it was 1.88; in [12] it was 1.18; in assay [13] it was 0.666. Also, the composite z-score in [14] amounted to 0.973; in assay [15] it was 1.03; in assay [16], 0.0319; in assay [18] it was 0.895; in [19], 1.09. Moreover, in [2], the composite Z-score is 1.84 (inactive). For the same compound, the z-score was -0.0852 in [17] and -0.0519 (inactive) in [20].

On to `COc1ccc(O[C@H]2C=C[C@@H](c3ccccc3)O[C@@H]2COC(=O)CCC(C)=NOCC[C@@H]2C=C[C@H](OC(C)=O)[C@@H](COC(C)=O)O2)cc1`, for which the composite z-score is -0.598 in assay [1]; 0.297 in assay [3]; -0.0028 in assay [4]; 0.654 in [5]; 0.938 in [6]; 0.203 in assay [7]. In addition, the composite z-score was -0.23 in assay [8]; -0.0022 in assay [9]; -0.997 in [10]; 0.545 in assay [11]; -0.129 in assay [12]; 0.151 in assay [13]. In addition, the composite z-score is 0.351 in assay [14]; 0.612 in [15]; 0.168 in [16]; 0.342 in assay [18]; 0.193 in assay [19]. In assay [2], the composite Z-score was 0.806 (inactive). Besides, the results for the z-score in assay [17] and in [20] were 0.213 and 1.03 (inactive), respectively.

For the compound `COCCCNC(=O)[C@]1(CCC(=O)OC(C)(C)C)N=C(c2ccc(OCCCO)cc2)O[C@@H]1c1ccccc1N=[N+]=[N-]`, the composite z-score is 0.913 in assay [1]; 0.534 in [3]; -0.092 in [4]; 0.725 in [5]; 3.09 in assay [6]; 0.0106 in [7]. For the same compound, the composite z-score in [8] is 1.31; in [9], -0.18; in assay [10], 1.17; in [11], 1.96; in assay [12], 1.23; in assay [13], 0.688. Besides, the composite z-score in assay [14] is 1.03; in [15] it was 1.28; in [16], 0.894; in [18], 0.735; in assay [19] it was 0.778. In addition, the composite Z-score in assay [2] is 0.201 (inactive). Also, the z-score in [17] was 0.6; in [20], -12 (active).

Source of the values: PubChem BioAssay.
